“And” between values parts separate entries of the source, which are not always exact repeats. Equal entries are not always repeated. Hit rate of the full screen: of about 2,100 compounds, about 590 (28%) were called active. About 42% were inconclusive and are not listed. The list shows a part of the results. Unmarked numbers belong to inactive results. Calls follow the shape of the dose curve; as a rule, active = well fitted inhibition curve with a large enough effect; inconclusive = small, poorly fitted or top-dose-only effect; inactive = flat fitted curve, though single readings scatter.
Each compound was assayed against DNA dC->dU-editing enzyme APOBEC-3F (Homo sapiens) (UniProt Q8IUX4) (assay: qHTS for inhibitors of Vif-A3F interactions: Cherry picks). Conditions: HeLa A3F-eYFP + Vif (tagged APOBEC3F with the HIV-1 protein that degrades it), eYFP fluorescence, 24 h.
Sequence of DNA dC->dU-editing enzyme APOBEC-3F (Homo sapiens) (Q8IUX4 whole entry, looked up): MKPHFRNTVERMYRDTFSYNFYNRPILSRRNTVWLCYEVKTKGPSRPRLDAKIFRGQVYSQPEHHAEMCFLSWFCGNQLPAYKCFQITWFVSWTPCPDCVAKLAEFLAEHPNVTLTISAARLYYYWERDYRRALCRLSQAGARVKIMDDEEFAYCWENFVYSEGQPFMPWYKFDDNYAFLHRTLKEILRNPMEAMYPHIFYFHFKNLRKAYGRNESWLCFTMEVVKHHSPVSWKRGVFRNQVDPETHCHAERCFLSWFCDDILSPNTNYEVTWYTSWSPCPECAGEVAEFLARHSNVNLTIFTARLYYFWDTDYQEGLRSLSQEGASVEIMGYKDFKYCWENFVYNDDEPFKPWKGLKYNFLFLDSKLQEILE
In short: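 HeLa cells stably expressing A3F-eYFP plus Vif, cultured overnight, then exposed to compounds at several concentrations for 24 h at 37 deg C. Reduced Vif-driven degradation read as rising eYFP fluorescence (488 nm ex/500-530 nm em) by laser-scanning cytometry; MG132 as positive control.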
`Cc1ccc(-n2nc3c(SCCN4CCOCC4)nnc(C)c3c2C)cc1` showed a max response of -16.8%.
`Cc1ccc2[nH]c(C(=O)NN=C3CCCCC3)c(-c3ccccc3)c2c1` gave a max response of 0.516%.
For `COc1ccc(C(=O)N/N=C/c2cc(Br)ccc2O)cc1OC`, the max response was -1.32%.
With `O=C(NC(=S)N1CCN(C2CCCCC2)CC1)c1ccccc1` the max response was 3.13%.
`O=S(=O)(Nc1cccc2ncccc12)c1cccs1` showed a max response of -3.96%.
`COc1cccc(Sc2ccccc2/C=N/NC(N)=O)c1` gave a max response of -25.5%.
For `C=C(C)CNC(=S)NNC(=O)c1ccco1`, the max response was 4.89%.
With `COc1ccc2o/c(=N/NC(=O)c3cccs3)c(C(N)=O)cc2c1` the Potency was 3.96 µM (active).
In the case of `O=C(O)Cc1sc(NC2CCCCC2)nc1-c1ccc(Cl)cc1`, the max response is reported as -1.51%.
With `Nc1c(C(=O)C2CC2)sc2nc(-c3cccs3)cc(C(F)(F)F)c12` the Potency was 1.64 µM (active).
Work on `O=C1OC(/C(=C\Nc2cc(Cl)ccc2O)[N+](=O)[O-])c2ccccc21` (stereo not given) yielded a max response of -13.5%.
In the case of `Cc1ccc2nc(C)c(C(=O)NN=C3CCCCCC3)n2c1`, the max response is reported as -15.2%.
`CC(C)CC(=O)NC(=S)N(Cc1ccccc1)Cc1ccccc1` gave a max response of -4.2%.
For `Cc1cc(NC(=O)CSc2nc3c(C)cccc3cc2C#N)no1`, the Potency was 7.31 µM (active).
`COc1ccc(-c2cnc3c(NC=O)cc(-c4cc(OC)c(OC)c(OC)c4)cn23)cc1OC` was tested, and the Potency was 15.8 µM (active).
With `Cc1ccc(NC(=O)c2ccc([N+](=O)[O-])s2)cc1S(=O)(=O)N1CCOCC1` the max response was -11.7%.
In the case of `COc1cc(OC)c(/C=C/c2ccnc3ccccc23)c(OC)c1`, the Potency is reported as 14.6 µM (active).
`CC1(C(=O)NCc2cccs2)Cc2c(-c3ccc(C(N)=O)cc3)ccnc2O1` (stereo not given) was tested, and the max response was -27%.
For `COc1ccc(C(=O)C[n+]2cccc3cc(Cl)ccc32)cc1`, the Potency was 18.4 µM (active).
For `CCN(CCCN(C)C)c1ccc(/C=C/c2ccnc3ccccc23)cc1`, the Potency was 18.4 µM (active).
For `CCC(C)Sc1cc(-c2nc3ccccn3c2NC2CCCCC2)ccc1OC` (stereo not given), the max response was -11.6%.
`O=C(N/N=C/c1ccc2c(c1)OCO2)c1ccc2c(c1)OCCO2` gave a max response of -24.9%.
For `CCN(CC)c1nc2ccccc2nc1C(C#N)C(=O)NCCc1ccccc1` (stereo not given), the Potency was 3.66 µM (active).
In the case of `Cc1ccc2c(c1C)NC(=O)CC(c1ccccc1O)=N2`, the max response is reported as 0.01%.
`CSc1nc(N)c(C#N)c(-c2ccccc2Cl)c1C#N` gave a max response of -19.1%.
With `CCN1/C(=C\C=C(C(C)=O)C(C)=O)Sc2ccccc21` the Potency was 18.4 µM (active).
`CN(C)c1ccc(C=C2SC(=S)NC2=O)cc1` was tested, and the Potency was 17.7 µM (active).
`Cn1c(=S)c2[nH]c(SCCN3CCCC3)nc2n(C)c1=O` showed a max response of 0.53%.
For `CCCN1C(=O)/C(=C\C=C2\N(CC)c3ccccc3C2(C)C)SC1=S`, the Potency was 2.06 µM (active).
For `COc1ccc(/C=N/n2cc(-c3ccccc3)nc2N)cc1`, the max response was -18.9%.
For `C=CCN1C(=O)/C(=C2/Sc3ccc(OC)cc3N2C)SC1=Nc1cccc(O)c1`, the Potency was 20.6 µM (active).
`CC(C)(C)c1ccc(OCC(=O)Nc2ccc3c4c(cccc24)C(=O)NC3=O)cc1` gave a max response of 5.82%.
For `O=C(Nc1ccccc1-c1nc2ccccc2[nH]1)c1ccc(N2C(=O)CCC2=O)cc1`, the Potency was 18.4 µM (active).
Compound `CC(C)C1C(=O)N(Cc2cn(CCC3OCCCO3)nn2)CCS(=O)(=O)N1Cc1ccc(-c2cccc(CO)c2)cc1` (stereo not given) has a max response of -10.5%.
For `Cc1nnc(SCC(=O)NCc2ccccc2F)c2nn(-c3ccc(Cl)cc3)c(C)c12`, the Potency was 16.4 µM (active).
With `Cc1ccc(NC(=O)/C=C/c2ccc([N+](=O)[O-])s2)c(C)c1` the Potency was 5.17 µM (active).
Work on `COc1ccc(N/C=C/c2nc(SC)nnc2C)cc1` yielded a max response of -11.1%.
With `CCOc1cc(/C=C2\CCC/C(=C\c3cc(Cl)c(O)c(OCC)c3)C2=O)cc(Cl)c1O` the Potency was 7.04 µM (active).
Work on `Cc1ccc(S(=O)(=O)Nc2cc(Cl)c(O)c3ncccc23)cc1` yielded a max response of -26.9%.
`COc1ccc(N/C=C/C(=O)c2sc(-c3ccccc3)nc2C)cc1` showed a max response of -17.8%.
With `C=C1C(=O)O[C@H]2C1CC[C@@](C)(O)C13C=CC(C)(C21)C1(C3)C(=O)O[C@@H]2C3C(C)=CCC3[C@](C)(O)C[C@H](OC(C)=O)C21` (stereo not given in full) the max response was -25.3%.
Work on `O=C(OCC12CC3CC(CC(C3)C1)C2)c1ccc(NCc2cc(O)ccc2O)cc1` yielded a max response of -19.8%.
With `C=CCN1C(=O)/C(=C\C=C2\N(C)c3ccccc3C2(C)C)SC1=S` the Potency was 0.461 µM (active).
For `N#CCSc1ccccc1NC(=O)COc1ccc(-c2nnco2)cc1`, the Potency was 17.7 µM (active).
Work on `CCCC(=O)NC1=C(Cl)C(=O)c2ccccc2C1=O` yielded a max response of 5.27%.
In the case of `COc1ccc2nc(C)cc(SCC(=O)N/N=C/c3cccc4ccccc34)c2c1`, the Potency is reported as 11.2 µM (active).
For `O=C(Nc1ccccc1OC(=O)c1ccccc1)c1ccccc1`, the Potency was 17.7 µM (active).
With `CN1CCc2c(sc(NC(=O)CSc3ccc(F)cc3)c2-c2nc3ccccc3s2)C1` the Potency was 7.31 µM (active).
`CC(C)CN(CC(C)C)c1ccc(/C=C/c2ccnc3ccccc23)cc1` was tested, and the Potency was 20.6 µM (active).
`CCN(c1ccc(NC(=O)CCc2nc3sc4c(c3c(=O)[nH]2)CCCC4)cc1)C(C)C` was tested, and the max response was -16.9%.
With `Cc1cc(C)c2cc3c(N)c(C(=O)Nc4c(C)[nH]c(=O)[nH]c4=O)sc3nc2c1` the Potency was 13 µM (active).
With `O=C1Nc2ccc(Br)cc2C12NNc1ccccc1O2` (stereo not given) the Potency was 14 µM (active).
In the case of `CC(=O)c1cc2c(cc1NS(=O)(=O)c1ccc(C)cc1)OCCO2`, the max response is reported as -26.6%.
In the case of `COc1cc(/C=C2\C(=N)N3N=C(S(C)(=O)=O)SC3=NC2=O)ccc1OC(=O)c1ccco1`, the max response is reported as 3.53%.
For `O=C1/C(=C/c2ccc(O)cc2)SC(=S)N1Cc1cccnc1`, the max response was -10.2%.
With `Oc1sc(C=Nc2ccccc2)c2ccccc12` the Potency was 20.6 µM (active).
`C=CCOC(=O)C1=C(C)NC(C)=C(C(=O)OCC=C)C1c1cn(-c2ccccc2)nc1-c1ccco1` showed a max response of 0.509%.
With `Cc1ccc(-c2cc(NC=O)c3ncc(-c4cnn(C)c4)n3c2)cc1` the Potency was 7.9 µM (active).
With `CS(=O)(=O)N1N=C(c2ccccc2)CC1c1ccc2c(c1)OCO2` (stereo not given) the Potency was 14 µM (active).
`Nc1nc2n[nH]nc2c(=O)[nH]1` was tested, and the Potency was 6.51 µM (active) and 3.53 µM (active).
In the case of `COc1ccc(N/C=C2\C(=O)CCc3c2oc2cc(Cl)c(O)c(Cl)c32)cc1`, the max response is reported as -28.6%.
For `COc1ccc(NC(=O)/C(C#N)=C\C=C\c2ccco2)cc1`, the max response was -29.2%.
Work on `CC(C)NC(=S)N/N=C1\CCCCc2ccccc21` yielded a max response of 2.14%.
For `Nc1c(C(=O)c2ccccc2)sc2nsc(SCCN3CCCC3)c12`, the Potency was 14 µM (active).
`CC(=O)Nc1cccc(-c2ccnc3c2CC(C)(C(=O)NCc2cccs2)O3)c1` (stereo not given) was tested, and the max response was -24.8%.
With `Cc1ccnc(N/C=C(\C#N)c2nc(-c3cccc(Br)c3)cs2)c1` the Potency was 11.2 µM (active).
For `O=c1c(Cl)c2oc3ccccc3nc-2c2ccccc12`, the Potency was 18.4 µM (active).
`O=C(N=c1ccn(-c2nc3ccccc3nc2NS(=O)(=O)c2ccc(Cl)cc2)cc1)c1cccs1` was tested, and the Potency was 13 µM (active).
With `COc1ccc(C)cc1NCc1cc(=O)oc2cc(-c3ccccc3)c(O)cc12` the max response was -18.7%.
In the case of `COc1ccc(N=Cc2c(O)c3ccccc3n2C(C)=O)cc1`, the Potency is reported as 20.6 µM (active).
In the case of `CCc1cc(/C=C/c2ccnc3ccccc23)ccc1N(C)C`, the Potency is reported as 14.6 µM (active).
With `c1ccc2[nH]c(NN=C3CCCCCC3)nc2c1` the max response was 2.02%.
Work on `CCc1c(C)nc(SCC(=O)c2cccs2)c(C#N)c1C` yielded a max response of 0.208%.
`CS(=O)(=O)Nc1ccc(C2=NN(S(C)(=O)=O)C(c3ccc4c(c3)OCO4)C2)cc1` (stereo not given) was tested, and the Potency was 17.7 µM (active).
`CCOC(=O)c1c(C)oc2ccc(N(C(=O)c3ccncc3)S(=O)(=O)c3ccc(Br)cc3)cc12` showed a max response of -14.4%.
For `CCC(C)Sc1cccc(-c2nc3cc(C)ccn3c2NC2CCCCC2)c1` (stereo not given), the max response was -1.04%.
`CN(C)c1ccc(C=C2SC(=S)N(Cc3ccco3)C2=O)cc1` was tested, and the Potency was 4.98 µM (active).
With `Cn1nnnc1SCc1nc2scc(-c3ccc(Cl)cc3)c2c(=O)[nH]1` the max response was -13.9%.
For `COc1cccc(CNCCSc2nnnn2C)c1OCc1ccc(F)cc1`, the max response was -0.625%.
`COCCNC(=S)NN=C1CCCCCC1` was tested, and the max response was 2.16%.
`N#CC(C#N)=C1C=C2C=C(N3CCOCC3)CCC2CC1` (stereo not given) gave a max response of 0.0461%.
For `Cc1cc(N2CCN(c3ccc([N+](=O)[O-])c4cccnc34)CC2)c2ccccc2n1`, the Potency was 10.3 µM (active).
`CC[n+]1cc(C)ccc1/C=C/c1ccc(N(C)C)cc1` was tested, and the Potency was 8.86 µM (active).
`CN1C(=O)/C(=C\c2ccc(N(C)C)cc2)OC1=S` was tested, and the Potency was 7.9 µM (active).
Compound `C[N+](C)(C)CCC(=O)N1C/C(=C/c2ccccc2)C(=O)/C(=C\c2ccccc2)C1` has a max response of -12.6%.
For `CC(=O)N/N=C/c1cc(C(C)(C)C)cc(/C=N/NC(C)=O)c1O`, the Potency was 23.1 µM (active).
In the case of `Fc1ccc2nc3[nH]c4ccccc4c3nc2c1`, the Potency is reported as 0.994 µM (active).
Work on `Cc1ccc2nc(NS(=O)(=O)c3ccc(Cl)cc3)c(Nc3ccc(C(=O)O)cc3)nc2c1` yielded a max response of -8.36%.
For `Nc1ccccc1/C=C/c1ccnc2ccccc12`, the Potency was 23.1 µM (active).
In the case of `Cc1ccccc1-n1c(/C=C/c2c(C)n(C)c3ccccc23)nc2ccccc2c1=O`, the Potency is reported as 8.2 µM (active).

— PubChem BioAssay AID651814 (National Center for Advancing Translational Sciences (NCATS), 2012)
Also: nearly all actives have a fitted effect of over 70% in size.
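For max response in this document: % of control where 0% means no effect; active compounds raise eYFP fluorescence by blocking Vif-driven A3F loss.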
Potency is read from the fitted curve at half-maximal effect.
